{
  "source": "the supplement of paper PMC8047044",
  "note": "Where a name gives a salt, the structure may show the parent alone.",
  "data": [
    {"system": "Neuro-2a", "assay": "neurite formation score, plate-normalized to DMSO control mean 5.04 (score (0-8 scale)); higher = more or longer neurites", "conditions": "0.1 µM", "method": "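Neuro-2a mouse neuroblastoma cells in PLL-coated 96-well plates were pre-treated for 1 h in DMEM(+) with each kinase inhibitor at 0.1 µM, then switched to serum-free DMEM(-) with inhibitor to induce neurite outgrowth and fixed about 2-3 h later. Three blinded observers scored neurite formation from 0 (no neurites) to 8 (long neurites on almost all cells).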", "values": [
      {"smiles": "COc1ccc(-c2nc(N3CCOCC3)c3sc(CN(C)c4ncc(C(=O)NO)cn4)cc3n2)cn1", "neurite formation score": 3.58},
      {"smiles": "O=C(NC1CCNCC1)c1n[nH]cc1NC(=O)c1c(Cl)cccc1Cl", "neurite formation score": 5.88},
      {"smiles": "C=CC(=O)Nc1cc(Nc2nccc(-c3cn(C)c4ccccc34)n2)c(OC)cc1N(C)CCN(C)C", "neurite formation score": 3.76},
      {"smiles": "C[C@@]1(C(=O)Nc2ccc(F)nc2)CCCN1c1nc(Nc2cc(C3CC3)n[nH]2)c2cccn2n1", "neurite formation score": 4.38},
      {"smiles": "O=c1cc(CN2CCOCC2)occ1OCCCCCSc1ccnc2cc(C(F)(F)F)ccc12", "neurite formation score": 5.75},
      {"smiles": "CN(C)C(=O)c1cc2cnc(Nc3ccc(N4CCNCC4)cn3)nc2n1C1CCCC1", "neurite formation score": 4.58},
      {"smiles": "O=C(NOCC1CC1)c1ccc(F)c(F)c1Nc1ccc(I)cc1Cl", "neurite formation score": 4.71},
      {"smiles": "Cc1csc(-c2nnc(Nc3ccc(Oc4ncccc4-c4ccnc(N)n4)cc3)c3ccccc23)c1", "neurite formation score": 4.58},
      {"smiles": "O=C(c1cccc(Cl)c1F)N1CCN(Cc2cccc(Nc3nccs3)n2)CC1", "neurite formation score": 1.42},
      {"smiles": "CC1(C)CNc2cc(NC(=O)c3cccnc3NCc3ccncc3)ccc21", "note": "[Motesanib Diphosphate (AMG-706)]", "neurite formation score": 4.92},
      {"smiles": "Cn1cc(-c2[nH]c3cc(NC(=O)[C@H](N)C4CCCCC4)cc4c3c2C=NNC4=O)cn1", "neurite formation score": 4.25},
      {"smiles": "CCN1CCN(Cc2ccc(NC(=O)Nc3ccc(Oc4cc(NC)ncn4)cc3)cc2C(F)(F)F)CC1", "neurite formation score": 2.04},
      {"smiles": "CC1(COc2ccc3c(c2)ncn3-c2ccc3cccc(N4CCC(N)CC4)c3n2)COC1", "neurite formation score": 4.21},
      {"smiles": "Cn1cc(C2=C(c3cn(CCCSC(=N)N)c4ccccc34)C(=O)NC2=O)c2ccccc21", "note": "[Ro 31-8220 Mesylate]", "neurite formation score": 3.08},
      {"smiles": "Cc1ccc([N+](=O)[O-])cc1S(=O)(=O)N(C)/N=C/c1cnc2ccc(Br)cn12", "neurite formation score": 3.08},
      {"smiles": "CCN(CC)CCCCNc1ncc2cc(-c3cc(OC)cc(OC)c3)c(NC(=O)NC(C)(C)C)nc2n1", "neurite formation score": 5.21},
      {"smiles": "CS(=O)(=O)N1CCN(Cc2cc3nc(-c4cccc5[nH]ncc45)nc(N4CCOCC4)c3s2)CC1", "neurite formation score": 5.21},
      {"smiles": "O=c1cc(-c2ccccc2)oc2c(O)c(O)ccc12", "note": "[7,8-Dihydroxyflavone]", "neurite formation score": 5.08},
      {"smiles": "Cc1cc(CN2CCN(c3c(Br)cnc4nc(-c5ccc(N6CCN(C)CC6)cc5)[nH]c34)CC2)no1", "neurite formation score": 4.76},
      {"smiles": "Cc1ccc(-c2csc3ncnc(SCCC(=O)O)c23)cc1", "neurite formation score": 4.58},
      {"smiles": "Cc1cc2c(F)c(Oc3ncnn4cc(OC[C@@H](C)OC(=O)[C@H](C)N)c(C)c34)ccc2[nH]1", "neurite formation score": 4.04},
      {"smiles": "Cn1c(=O)c(F)c(Nc2ccc(I)cc2F)c2c(=O)n(C[C@@H](O)CO)cnc21", "neurite formation score": 4.42},
      {"smiles": "N#Cc1ccc2[nH]c(O)c(-c3ccc(CN4CCOCC4)cn3)c2c1", "neurite formation score": 4.08},
      {"smiles": "Nc1nc(N)c2nc(-c3cccc(O)c3)c(-c3cccc(O)c3)nc2n1", "neurite formation score": 3.38},
      {"smiles": "C[C@H](Nc1ncnc2nc[nH]c12)c1cc2cccc(Cl)c2c(=O)n1-c1ccccc1", "neurite formation score": 5.04},
      {"smiles": "C=CC(=O)Nc1ccc2ncnc(Nc3ccc(OCc4cccc(F)c4)c(Cl)c3)c2c1", "neurite formation score": 4.21},
      {"smiles": "Cc1ccc2c(Nc3ccc(Cl)cc3)nccc2c1Nc1ncccc1-c1ncnc2nc[nH]c12", "note": "[B-Raf inhibitor 1]", "neurite formation score": 4.76},
      {"smiles": "Cn1cc(-c2ccc3c(c2)CCN3C(=O)Cc2cccc(C(F)(F)F)c2)c2c(N)ncnc21", "neurite formation score": 5.25},
      {"smiles": "COc1cc2nccc(Oc3ccc(NC(=O)NC4CC4)c(Cl)c3)c2cc1C(N)=O", "note": "[Lenvatinib (E7080)]", "neurite formation score": 4.38},
      {"smiles": "O=C(NC[C@H](O)CO)c1ccncc1Nc1ccc(I)cc1F", "neurite formation score": 5.54},
      {"smiles": "CC(C)Oc1ccc(-c2cnc3c(-c4ccnc5ccccc45)cnn3c2)cc1", "neurite formation score": 4.08},
      {"smiles": "COC(=O)Nc1nc2cc(C(=O)c3cccs3)ccc2[nH]1", "note": "[Nocodazole]", "neurite formation score": 1.58},
      {"smiles": "CN1CCN(c2nc(C3=C(c4c[nH]c5ccccc45)C(=O)NC3=O)c3ccccc3n2)CC1", "note": "[Sotrastaurin (AEB071)]", "neurite formation score": 4.92},
      {"smiles": "COc1cc(C(=O)NC2CCN(C)CC2)ccc1Nc1ncc2c(n1)N(C1CCCC1)CC(F)(F)C(=O)N2C", "neurite formation score": 4.25},
      {"smiles": "O=c1c(O)c(-c2ccc(O)c(O)c2)oc2cc(O)cc(O)c12", "note": "[Quercetin]", "neurite formation score": 5.08},
      {"smiles": "C=CC(=O)Nc1cccc(Nc2nc(Nc3ccc(OCCOC)cc3)ncc2F)c1", "neurite formation score": 4.71},
      {"smiles": "Cn1cnc2c(F)c(Nc3ccc(Br)cc3Cl)c(C(=O)NOCCO)cc21", "note": "[AZD6244 (Selumetinib)]", "neurite formation score": 5.54}
    ]}
  ]
}
